Measurements taken from PubChem BioAssay.
Calls of active or inactive are those of the source. The rule behind the calls is not given here.

The compounds below were run against Pantothenate synthetase (Mycobacterium tuberculosis (strain ATCC 25618 / H37Rv)) (UniProt P9WIL5) (assay: Coupled enzyme confirmation of inhibitors against recombinant Mtb PanC (AID 375;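 note: 0% = full reaction with vehicle and 100% = no enzyme background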)). Conditions: coupled enzyme assay; at 10 µM, hits give high values.
Sequence of Pantothenate synthetase (Mycobacterium tuberculosis (strain ATCC 25618 / H37Rv)) (P9WIL5 whole entry, looked up): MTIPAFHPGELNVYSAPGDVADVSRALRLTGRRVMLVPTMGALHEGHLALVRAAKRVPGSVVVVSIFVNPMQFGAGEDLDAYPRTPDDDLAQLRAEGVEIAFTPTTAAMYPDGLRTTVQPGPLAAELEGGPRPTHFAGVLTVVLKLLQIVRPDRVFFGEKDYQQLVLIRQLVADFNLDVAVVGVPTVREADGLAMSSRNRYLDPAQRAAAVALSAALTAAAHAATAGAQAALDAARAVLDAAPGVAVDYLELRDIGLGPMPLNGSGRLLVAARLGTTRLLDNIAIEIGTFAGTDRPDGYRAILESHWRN
For `COc1cc(C)c(Br)cc1S(=O)(=O)N1CCOCC1`, the inhibition was 2% (inactive).
For `O=C(N1CCCCCC1)N1CCN(S(=O)(=O)N2CCCCC2)CC1`, the inhibition was 0% (inactive).
In the case of `COc1ccccc1CN1C(=O)CCC1(C)C(=O)NC1CCCCCC1` (centres undefined), the inhibition is reported as 8% (inactive).
In the case of `COc1ccc(-c2nc(C)c(C(C)=O)n2O)cc1OC`, the inhibition is reported as 0% (inactive).
For `C(=C\c1ccccc1)/CN1CCN(C(c2ccccc2)c2ccccc2)CC1`, the inhibition was 0% (inactive).
In the case of `Cc1ccc(-n2ncc3c(=O)n(CC(=O)N4CCCc5ccccc54)cnc32)cc1C`, the inhibition is reported as 4% (inactive).
With `CCOc1ccccc1-n1c(SCC(=O)NC(C)CC)nnc1-c1ccoc1C` (centres undefined) the inhibition was 0% (inactive).
With `CN1CC[n+]2cnc3ccccc3c21` the inhibition was 1% (inactive).
In the case of `CC1CN(c2nc(-c3ccccc3)nc3ccccc23)CC(C)O1` (centres undefined), the inhibition is reported as 0% (inactive).
`O=C(C1CCCO1)N1CCc2ccccc21` (centres undefined) was tested, and the inhibition was 10% (inactive).
In the case of `Cc1nnc(N(C)C(=O)c2cccnc2)s1`, the inhibition is reported as 0% (inactive).
`COc1ccc(N2CCN(C(=O)Cc3ccc(-n4c(=O)[nH]c5ccccc5c4=O)cc3)CC2)cc1` was tested, and the inhibition was 6% (inactive).
With `Cn1c(=O)c(=O)n(C)c2cc(S(=O)(=O)N3CCN(c4cccc(C(F)(F)F)c4)CC3)ccc21` the inhibition was 9% (inactive).
`Cc1c(Cl)cnc(NC(=O)COC(=O)C(NC(=O)c2ccco2)C(C)C)c1Cl` (centres undefined) was tested, and the inhibition was 8% (inactive).
With `CN(C(=O)c1ccc2c(=O)n3c(nc2c1)CCCCC3)c1ccccc1` the inhibition was 4% (inactive).
For `O=C(COc1ccccc1)Nc1ccccc1N1CCN(c2ccccc2)CC1`, the inhibition was 2% (inactive).
With `CCOc1cc(C(=O)Nc2ncccn2)cc(OCC)c1OCC` the inhibition was 2% (inactive).
`Nn1cnnc1SCC(=O)Nc1ccc2c(c1)OCCO2` was tested, and the inhibition was 0% (inactive).
In the case of `CC(=O)C1=C(O)C(=O)N(Cc2cccnc2)C1c1ccccc1` (centres undefined), the inhibition is reported as 3% (inactive).
`O=C(O)CCCc1nc(-c2ccccc2)no1` was tested, and the inhibition was 0% (inactive).
For `CCC(CO)Nc1ncnc2c1cnn2-c1ccc(Cl)cc1` (centres undefined), the inhibition was 6% (inactive).
`O=C(CSc1nc2ccccc2s1)N1CCN(C(=O)c2ccco2)CC1` was tested, and the inhibition was 0% (inactive).
With `CCc1nnc(NC(=O)C2Cc3ccccc3CN2S(=O)(=O)c2cccs2)s1` (centres undefined) the inhibition was 1% (inactive).
In the case of `CCS(=O)(=O)c1nc2ccccc2n1CC(=O)N1CCOCC1`, the inhibition is reported as 0% (inactive).
`COc1ccc(OC)c(NC(=O)CCN2CCN(c3ccccc3F)CC2)c1` was tested, and the inhibition was 4% (inactive).
In the case of `O=C(CN1CCCCCC1)OCCN=C1NS(=O)(=O)c2ccccc21`, the inhibition is reported as 0% (inactive).
`CN(C)S(=O)(=O)c1cccc(C(=O)Nc2cccnc2)c1` was tested, and the inhibition was 0% (inactive).
For `Cn1c(=O)c2c(nc(NCc3ccc4c(c3)OCO4)n2Cc2ccccc2F)n(C)c1=O`, the inhibition was 3% (inactive).
For `CCn1c(=O)cc(OCC(=O)Nc2cc(C)ccn2)c2ccccc21`, the inhibition was 0% (inactive).
For `CCOC(=O)CSc1nc(N)c2c3c(sc2n1)CCCC3`, the inhibition was 0% (inactive).
In the case of `N#Cc1nc(-c2cccs2)oc1NCc1ccc(Cl)cc1`, the inhibition is reported as 0% (inactive).
In the case of `O=C(NCc1ccccc1)C1CCN(S(=O)(=O)c2cccc3cccnc23)CC1`, the inhibition is reported as 0% (inactive).
In the case of `Nn1c(SCC(=O)Nc2ccc(Oc3ccccc3)cc2)nnc1C1CC1`, the inhibition is reported as 7% (inactive).
In the case of `Cn1c(=O)n(C)c2cc(CNc3ccc(N4CCOCC4)c(C(=O)O)c3)ccc21`, the inhibition is reported as 11% (inactive).
For `CCOc1ccc(NS(=O)(=O)c2ccc(OCC(=O)N3CCCC3)cc2)cc1`, the inhibition was 0% (inactive).
`Cc1cc(C(=O)Nc2nnc(C(F)(F)F)s2)no1` was tested, and the inhibition was 0% (inactive).
With `COc1ccccc1N(C)S(=O)(=O)c1ccc(C(=O)NC2=NCCS2)cc1` the inhibition was 7% (inactive).
`C=C(C)COc1ccc(-c2nc(N)ncc2-c2ccc(OC)cc2)c(O)c1` was tested, and the inhibition was 2% (inactive).
With `Cc1ccc(C)c(NC(=O)CC(NCCCN2CCOCC2)C(=O)O)c1` (centres undefined) the inhibition was 7% (inactive).
